The campaign covered roughly 53,000 sequences. About 3,700 (7%) were called active. This is one part of a sample in which actives are shown more often than they occur. Unmarked numbers belong to inactive results.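 The calls were made as follows: active = gene knockdowns whose robust z-score for IL-1 alpha signal is at least 2 or at most -2, so actives lie on both sides; inactive = the rest.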

The nature of this assay: Components of the Cytosolic LPS Sensing Pathway: Gene Identification via Genome-wide siRNA Screen. The following applies: RAW264.7 macrophages, IL-1a HTRF, actives lie on both sides, screened at 100 nM (by protocol), cells primed 5 h with Pam3CSK4 first. An excerpt:
Non-canonical inflammasome activation by cytosolic LPS is a critical component of the host response to Gram-negative bacterial infection, however we lack a comprehensive understanding of the cellular processes that control this pathway. Here we describe a genome-wide siRNA screen to identify genes regulating the mouse macrophage IL-1 alpha response to cytosolic LPS.
RAW264.7 cells were maintained in complete DMEM media, comprising DMEM with 4.5 g/L glucose, 10% FBS (Gemini Bio-Products, West Sacramento, CA), 2 mM Glutamine (Lonza) and 20 mM HEPES (Lonza), hereafter complete DMEM.
The RNAi screen was conducted in 384-well format using the Ambion Silencer Mouse Genome siRNA Library (#4391425), which consists of three unique, nonoverlapping, nonpooled siRNAs for each of 17,000 gene targets. siRNA reagents ([…]) were stamped into 384-well white flat-bottom microplates (Corning, 3570) using a Velocity11 VPrep liquid handling system (Agilent) integrated into a BioCel robotic platform (Agilent) in columns 1-22, leaving columns 23-24 empty for negative (Ambion, Negative control #1) and positive (mouse Casp4) controls, respectively. The median value of each plate's negative control column was used to normalize sample wells, and the positive control was used to assess transfection efficiency and assay performance.
Lipofectamine RNAiMAX Transfection Reagent ([…]; Invitrogen) was added in […] serum-free, antibiotic-free media to plate wells using a Thermo Scientific Matrix WellMate and Microplate Stacker. Plates were incubated for 45 min at room temperature to allow for the sufficient formation of siRNA-lipid complexes. Cells were seeded at a density of 1x10^4 cells per well in 20 microL media containing 20% (vol/vol) FBS without antibiotics. The final concentration of siRNA in each well was 100 nM. Cells were cultured for 48h at 37 degrees C in 5% CO2 before addition of […] of TLR ligand Pam3CSK4 for 5 hours. The medium was then removed, replaced with […] growth media and cell were transfected with […] of LipidA and TransIT-TKO (Mirus) for 24 hour. At the end of the LipidA treatment, […] of supernatant was transferred to a 384 Greiner Bio-one non-binding low volume plate and […] of IL-1a HTRF reagent (Cisbio, 62MIL1APEH) was added and incubated at room temperature overnight. The plates were read on an EnVision plate reader (PerkinElmer). Cell viability was measured by adding 20ul Cell Titer Glo to the original plate and running a luminescence read on the EnVision. The quantified IL-1a signal for each siRNA gene-targeted well was divided by the median of the negative control wells and multiplied by 100 to achieve a negative control normalized value for each well/siRNA. This normalized value was then used to generate a robust z-score by first taking the log of each value and then by subtracting the median and dividing by the […].
In general terms: In TR-FRET formats the signal depends on donor and acceptor labels being close together.
In the case of GGACCACUCUGAAUAAGACTT against Ttc12, the z-score is -1.3. As for GGUGAAGUUACAGUCAAAUTT against Nolc1, the figure is 2.54 (active). Regarding GGAAUUUUACCUUUUGGAUTT against Tm9sf3, the z-score is 0.408. As for GGCAACAACAUACCUAAUATT against Rmdn1, the figure is -0.756. Take CCCAUCUCCUUAAAGUCAATT against Ripk3: the z-score is 1.32. As to GCGGUAAGAACGUGGAACUTT against Tent5b, the z-score was 0.536.

With GGAAUUGAGACCCAAUAUUTT against Cnot7, the z-score is -0.353.

For the sequence CCUCGAGUCACCAACAUCGTT against Stt3b, the z-score is -2.46 (active).

With GGUCCUUAUCGCUUGGAUGTT against Vwa8, the z-score is -0.202. In the case of GGAAAUCCUGAAGUUUCCUTT against Grk5 it was 4.41 (active); in that of GGGAGGAAAUGAAUGAAUUTT against Gypc, 0.686. For CCUGGCAGACGUGGAACAATT against Ppp1r13l, the z-score was -0.102. GUUAUAGCGGCGAAGGUGUTT against Maml3: the z-score is 1.02. As for GCAGUCUCACCUGAACAGATT against Eppin, the figure is 0.43. Take GGAAGGAUAUUGGUUACCATT against Zmynd11: the z-score is -2.28 (active). With GCAUAUACUUGAUUACCGUTT against Olfr830, the z-score is -0.391. As for GCACUCAUUGCCAGGGUCATT against Pycard, the figure is -2.54 (active). With GGCAUUACAUUUCAAUGAATT against Serpinb12, the z-score was -0.71. As to GCACUAUCCACAUGCACAUTT against Olfr1281, the z-score was 0.469.

As to GGAACCAAUCUUGGUCUCATT against Tln2, the z-score is -0.66. In the case of GCUGAUCAAAUUGGCCUGUTT against Olfr984 it was -0.703. For the sequence GCUUUGAGACCUAAUGAUGTT against 1810024B03Rik, the z-score is -0.469. In the case of CCCUAACCUCAUUUCAUGUTT against Vmn1r63 it was -1.01; in that of CCGUCUAUUAGUGAAGAUGTT against Pex1, 0.0157; in that of GGAAGACAUCAAGAUGUAATT against Rp1l1, -1.28. For the sequence GGGCAAUCUGCUAUUCUCUTT against Pheta2, the z-score was 0.18.

With CCACAGUACGCUGAAAUCCTT against Morf4l1, the z-score is -2.27 (active). In the case of CCCUAUUUGUCAACGAUUATT against Lrrc24 it was -0.662; in that of GGAGAAAACACAAUGUCUUTT against Limd1, 0.441. In the case of GGCUGGUGUAAAAGACACGTT against Nat14, the z-score is 0.142. GCAUAAUGGAUGGAAAGUCTT against Tasp1: the z-score was 1.1.

For the sequence GCUGUUUAUCUAGCUGUUATT against Mmp8, the z-score was 0.782.

With GCAGACAAAGAUCCUAUGCTT against Atp2b3, the z-score is -2.27 (active). Take GCUAGGAUGUCUGAAAGAGTT against Ccdc178: the z-score was 0.266. In the case of GGGAAUGGAAGAAUAUUCUTT against Dppa2 it was 1.61; in that of GCUAGGUCAGGGAGUUUUATT against Exosc2, 3.33 (active); in that of GGAAGGUAUCUGAGGUCCGTT against 2810408A11Rik, -0.106. As for CGACUUUGGACAAAAAUUGTT against Kdm2a, the figure is 0.638; as for GCCCAUAUCGGAGAAGAUUTT against Cap2, -1.97; as for CAACCGUUGUGGCCAUGACTT against Olfr59, -0.332. Take GCAGAUCCGAAUCAAUGAGTT against Twf2: the z-score is 0.504. Consider GGGUGUCUUACACCUUACATT against Sertad2, for which the z-score was -1.48. As for GCAAUGUGAGAAUUUUAACTT against Psg26, the figure is 2.03 (active); as for GGUCUAUCGCUUGCUUUUUTT against Abca2, 1.67; as for GGACAGACGUGCACUUAGATT against Garnl3, 0.875. Turning to GGACCGCCUUCAACAACAATT against Tpgs1, the z-score is 2.68 (active). In the case of GGAGUAGCAAAGAACUGCUTT against Arpc4 it was -0.762.

For GGCUUUUAACACCUUCAUUTT against Clptm1l, the z-score was 0.495. For the sequence GGUGAUGGCUGUUCCUUUCTT against Zdhhc2, the z-score was 0.533. Regarding GGCUUACAAUGUGAUUUACTT against Cd7, the z-score was 1.92. As for CGAACGAUUGAAGAUUUCUTT against Nat3, the figure is 2.81 (active); as for GCACAGAGUCUAGUGUUUATT against Ube2j2, 0.325. As for CGUUUUGUACAGAUAUACUTT against Fam3b, the figure is -0.571; as for GCAACUUUAAUGACAGCGUTT against Moxd1, -0.211. Consider GGAGGUUACAAUCCAUGAGTT against Anapc1, for which the z-score was -0.951.

For GGACAAACCUUGGAAGAUUTT against Ccdc166, the z-score is -0.24.

Regarding CGAUAUUUGGUGUGAAAUGTT against Tmem70, the z-score is -0.609. As for CGACAACGACAUCAUGGAATT against Sfrp2, the figure is 1.52. As for GGAAGAUGACAACUUAUCUTT against Abcc8, the figure is -0.854.

As for GGCUUACCUACAACAAGUUTT against Ccnt1, the z-score is -2.07 (active). In the case of CGUAAAUUCACCAAGGAGCTT against Slc19a1 it was -0.805; in that of GCCGAGGCUGUUGUGUUGATT against Gpaa1, -1.04. As for GGCAUUUAAAUCUGUGUGUTT against Slc39a6, the figure is -0.471; as for GCAUCCACCUCAACGAUAUTT against Dlg3, -1.33; as for GGUCUGUGAGGAACAAAAGTT against Ccnd2, -2.26 (active).

For CCUCCACAUUUAUUUGCUATT against Mbtd1, the z-score was 1.23. As for GGAACUUCUCAAAAGGCUGTT against Tspoap1, the figure is -0.0418; as for GGAAUUCCAAGUCAUUAUUTT against B230340J04Rik, 0.664; as for GGAAGUUUACCAGUCUAUCTT against Pik3c2a, 1.4. As for GGCUCUCUGGCUUACUAAGTT against Mrpl37, the figure is 1.09; as for GGACUUUCUAAGGGUAAAATT against Luzp1, -0.0646; as for GGUCCAUACUCCUAAAGAATT against Mpzl1, -0.727. Take GGUCAAUUUGGUUUGUGAATT against Cenpa: the z-score was -0.374. In the case of GAUUUGAGACCCAGAUCAUTT against Gzmm it was 2.08 (active); in that of GGAUCAGACAUGCAAGAGGTT against Xlr5c, -1.81; in that of GGAGAAGAAGAUUUUUGGCTT against Gpr108, -0.684. In the case of CCCUUUCGACAGAUUAGACTT against Zfp69 it was -1.23; in that of GGCCAGACACUACAGGUAATT against Aldh16a1, 0.0594. Turning to CCAGACCUGUGGUAAUCUATT against D3Ertd751e, the z-score is -0.875.

For GGAGUUGUUACUCUAUUUUTT against Pkd2l2, the z-score was -0.426. As to GCCUUUCUCGUUCCUAUAGTT against Plgrkt, the z-score was -2.42 (active). As for GGACGUAGCUAUGGAGGAUTT against 1810009A15Rik, the figure is -1.83; as for GGCCUUUGUACAGGACCCATT against Tor2a, -1.01.

For GGUUUCAAGACAUUGAAAGTT against Arl14ep, the z-score was -0.424. As to GGUAGGACUAACAAUAAAATT against Gpr4, the z-score is -0.0158. In the case of GGCUUUAUAUGAAACUCCUTT against Acrv1 it was -2.01 (active).

For GGAGGCAUGAUAAGCUUCGTT against Pmm1, the z-score is -0.425. Take GGGAGCAUUUCCUUAUACUTT against Tpmt: the z-score is 0.67. In the case of GGAUUAGGAUCAGCAGGAUTT against Accs, the z-score is 1.01. In the case of GGAUUGGGUUACAUACAGATT against Scgb2b2 it was -0.0731; in that of GCACCAGUCGGUAUUCACATT against C1qc, -0.665; in that of GGACACCAUCAAUUGAUUATT against Wdr27, -0.127. As for CGAAAAUCAAGCGGAAUUUTT against Zmiz1, the figure is 2.49 (active); as for GAAGCUAGAAGAGAUUAAATT against Cep41, 0.821; as for GGAAGCUGUGCUGAAUGGUTT against Atp5l, 0.387. On to CCUUUCCUAACUUGAUCACTT against Cbr2, for which the z-score was 0.443.

Consider GGUCAGAUUAUGCUUUAGATT against Mrgpre, for which the z-score was -0.783.

On to GCCUUAGGCCUUUGUUUCCTT against Tpgs2, for which the z-score was 0.124.

Turning to GCCAUGACUAUGUUUUCCGTT against St6galnac1, the z-score is -0.578. As for GGGCGAUAUUAUGAGCAACTT against Atp1b2, the figure is 3.78 (active); as for GGUGUUGAAAUAAUUUCUCTT against Phospho2, -0.285. In the case of GGUUCACGAGCUAAGCUGUTT against Sec23b it was -1.07; in that of GGGAAUCUUUAUCAGUGAGTT against Insc, 0.429. Turning to GCUAGACCCAUAAUAAAACTT against Synpo2l, the z-score was -0.851. As for GCACAACAAGCGAUGUCAUTT against Myo9b, the figure is -2.13 (active); as for GGAAGAUGCCUUUUCCAAGTT against Syt1, 0.752. In the case of GGCACAGAAAAUCUUCAAATT against Ap2a1 it was 0.97; in that of GGAAUAAAGAAUGGUAUACTT against Zfp280d, -0.0544.

The values are drawn from PubChem BioAssay AID1508600 (Functional Genomics Laboratory (NCATS/FGL), 2020).
